One sequence from PMC7862700, “An all-to-all approach to the identification of sequence-specific readers for epigenetic DNA modifications on cytosine” can be followed below.

Test in all cases: DAPPL (digital affinity profiling via proximity ligation, sequencing); 10 mM Tris-HCl pH 7.5, 50 mM NaCl, 1 mM DTT, 4% glycerol, room temperature, 30 min; GST-TFs on glutathione beads, 16-mer random dsDNA library, 0.1% formaldehyde crosslink after washing; high values mean tight binding
Test [1] addresses T1, FEV (Homo sapiens, UniProt Q99581 1-238).
T1 sequence: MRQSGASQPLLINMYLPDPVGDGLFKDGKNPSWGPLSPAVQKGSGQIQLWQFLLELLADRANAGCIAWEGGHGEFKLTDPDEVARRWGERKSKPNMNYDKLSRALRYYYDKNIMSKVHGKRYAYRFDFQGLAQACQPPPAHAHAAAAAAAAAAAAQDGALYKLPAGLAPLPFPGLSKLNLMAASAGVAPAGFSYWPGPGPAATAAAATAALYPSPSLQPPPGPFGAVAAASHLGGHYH
As to conditions: protein: recombinant; tags: N-terminal GST; dsDNA, one strand shown. In short, it runs like this:
(§1)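 Human transcription factors were made in yeast as GST fusions, captured on glutathione beads and barcoded with DNA. With a tag-only sample included, the pool was incubated with 200 nmole of a random double-stranded 16-mer DNA library in Tris/NaCl/DTT/glycerol buffer at room temperature for 30 min, then crosslinked with 0.1% formaldehyde after washing, ligated by proximity, amplified and sequenced. For binding signal, each hexamer's read frequency for a factor is divided by its frequency for the tag-only sample.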

Test [2] concerns the target ETV5 (Homo sapiens, UniProt P41161 1-510). Conditions: protein: recombinant; tags: N-terminal GST; dsDNA, one strand shown. In short, it runs like this:
as §1

The target in test [3] is HSF1 (Homo sapiens, UniProt Q00613 1-529). As to conditions: protein: recombinant; tags: N-terminal GST; chain copies: 3; dsDNA, one strand shown. In short, it runs like this:
as §1

The target in test [4] is T2, SPIC (Homo sapiens, UniProt Q8N5J4 1-248).
T2 sequence: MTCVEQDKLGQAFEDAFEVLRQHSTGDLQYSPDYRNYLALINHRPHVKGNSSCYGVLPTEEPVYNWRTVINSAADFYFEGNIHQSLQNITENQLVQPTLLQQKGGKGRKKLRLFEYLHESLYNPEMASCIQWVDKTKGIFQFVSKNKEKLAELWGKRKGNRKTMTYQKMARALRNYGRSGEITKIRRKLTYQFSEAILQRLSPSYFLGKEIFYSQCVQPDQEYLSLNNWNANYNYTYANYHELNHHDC
Conditions: protein: recombinant; tags: N-terminal GST; dsDNA, one strand shown. In short, it runs like this: as §1

For test [5], the target named is ELF4 (Homo sapiens, UniProt Q99607 1-663). As to conditions: protein: recombinant; tags: N-terminal GST; dsDNA, one strand shown. The essentials:
as §1

Test [6] has as its target T3, ELK4 (Homo sapiens, UniProt P28324-2 1-405).
T3 sequence: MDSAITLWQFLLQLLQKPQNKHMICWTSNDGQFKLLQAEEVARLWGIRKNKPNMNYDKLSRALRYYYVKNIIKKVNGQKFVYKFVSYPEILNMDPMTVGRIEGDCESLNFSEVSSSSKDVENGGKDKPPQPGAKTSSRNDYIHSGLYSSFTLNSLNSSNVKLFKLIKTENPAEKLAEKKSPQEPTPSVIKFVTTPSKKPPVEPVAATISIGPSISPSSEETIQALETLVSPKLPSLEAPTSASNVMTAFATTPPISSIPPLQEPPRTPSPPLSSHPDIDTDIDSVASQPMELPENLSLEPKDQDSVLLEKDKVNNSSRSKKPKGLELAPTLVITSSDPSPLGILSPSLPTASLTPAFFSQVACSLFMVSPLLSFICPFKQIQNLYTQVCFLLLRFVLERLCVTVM
As to conditions: protein: recombinant; tags: N-terminal GST; dsDNA, one strand shown. In short, it runs like this:
as §1

In test [7] the target is T4, ETV2 (Homo sapiens, UniProt O00321 1-342).
T4 sequence: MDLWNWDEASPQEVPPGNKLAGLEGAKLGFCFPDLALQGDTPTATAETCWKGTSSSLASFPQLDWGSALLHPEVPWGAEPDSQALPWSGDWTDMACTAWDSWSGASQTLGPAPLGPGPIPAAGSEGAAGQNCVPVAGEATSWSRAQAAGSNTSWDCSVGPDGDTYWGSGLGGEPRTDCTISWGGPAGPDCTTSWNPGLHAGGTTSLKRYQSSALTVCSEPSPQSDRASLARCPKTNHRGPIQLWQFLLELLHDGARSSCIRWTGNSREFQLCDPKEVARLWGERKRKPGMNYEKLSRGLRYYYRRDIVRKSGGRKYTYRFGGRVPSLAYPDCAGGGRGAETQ
As to conditions: protein: recombinant; tags: N-terminal GST; dsDNA, one strand shown. The essentials:
as §1

The target of test [8] is T5, ELF3 (Homo sapiens, UniProt P78545 1-371).
T5 sequence: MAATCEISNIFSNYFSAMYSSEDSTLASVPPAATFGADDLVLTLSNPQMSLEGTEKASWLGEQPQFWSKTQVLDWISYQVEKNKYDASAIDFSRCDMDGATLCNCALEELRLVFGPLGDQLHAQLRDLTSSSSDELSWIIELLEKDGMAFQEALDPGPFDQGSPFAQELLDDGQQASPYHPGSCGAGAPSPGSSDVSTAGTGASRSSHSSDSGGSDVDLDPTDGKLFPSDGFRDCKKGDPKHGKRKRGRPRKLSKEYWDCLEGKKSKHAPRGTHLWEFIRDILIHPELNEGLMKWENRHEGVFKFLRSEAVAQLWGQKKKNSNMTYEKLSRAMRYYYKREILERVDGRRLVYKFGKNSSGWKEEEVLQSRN
Conditions: protein: recombinant; tags: N-terminal GST; dsDNA, one strand shown. In short, it runs like this: as §1

Test [9] addresses CRX (Homo sapiens, UniProt O43186 1-299). As to conditions: protein: recombinant; tags: N-terminal GST; dsDNA, one strand shown. In short, it runs like this: as §1
The target in test [10] is ETV1 (Homo sapiens, UniProt P50549 1-477). Conditions: protein: recombinant; tags: N-terminal GST; dsDNA, one strand shown. In short, it runs like this: as §1
The target in test [11] is T6, ERF (Homo sapiens, UniProt P50548 1-548).
T6 sequence: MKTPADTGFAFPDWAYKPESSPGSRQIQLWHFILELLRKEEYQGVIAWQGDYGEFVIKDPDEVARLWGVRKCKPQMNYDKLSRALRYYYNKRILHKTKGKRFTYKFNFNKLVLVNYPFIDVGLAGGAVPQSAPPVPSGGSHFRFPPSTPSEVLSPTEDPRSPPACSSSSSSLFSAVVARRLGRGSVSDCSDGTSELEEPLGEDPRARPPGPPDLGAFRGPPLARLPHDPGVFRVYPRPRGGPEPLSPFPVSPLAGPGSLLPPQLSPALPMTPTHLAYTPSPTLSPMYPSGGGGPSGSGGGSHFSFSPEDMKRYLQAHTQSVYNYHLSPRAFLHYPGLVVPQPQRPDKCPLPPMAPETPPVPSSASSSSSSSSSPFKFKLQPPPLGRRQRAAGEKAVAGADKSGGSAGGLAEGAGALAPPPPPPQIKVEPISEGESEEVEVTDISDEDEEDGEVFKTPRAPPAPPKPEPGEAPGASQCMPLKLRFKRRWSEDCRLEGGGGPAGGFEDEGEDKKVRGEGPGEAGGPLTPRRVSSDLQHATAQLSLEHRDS
As to conditions: protein: recombinant; tags: N-terminal GST; dsDNA, one strand shown. The essentials:
as §1

Test [12] deals with T7, ETV3L (Homo sapiens, UniProt Q6ZN32 1-361).
T7 sequence: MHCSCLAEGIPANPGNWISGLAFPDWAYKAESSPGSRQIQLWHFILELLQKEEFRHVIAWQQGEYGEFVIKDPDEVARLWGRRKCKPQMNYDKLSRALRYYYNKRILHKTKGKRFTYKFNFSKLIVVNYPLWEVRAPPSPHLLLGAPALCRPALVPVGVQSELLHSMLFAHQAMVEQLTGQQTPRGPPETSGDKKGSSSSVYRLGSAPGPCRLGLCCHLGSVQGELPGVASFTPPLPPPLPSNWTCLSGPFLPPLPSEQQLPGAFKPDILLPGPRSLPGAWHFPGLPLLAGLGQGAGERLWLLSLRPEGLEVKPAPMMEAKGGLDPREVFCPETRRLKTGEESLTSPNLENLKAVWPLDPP
Conditions: protein: recombinant; tags: N-terminal GST; dsDNA, one strand shown. The essentials:
as §1

The target of test [13] is T8, ETS2 (Homo sapiens, UniProt P15036 1-469).
T8 sequence: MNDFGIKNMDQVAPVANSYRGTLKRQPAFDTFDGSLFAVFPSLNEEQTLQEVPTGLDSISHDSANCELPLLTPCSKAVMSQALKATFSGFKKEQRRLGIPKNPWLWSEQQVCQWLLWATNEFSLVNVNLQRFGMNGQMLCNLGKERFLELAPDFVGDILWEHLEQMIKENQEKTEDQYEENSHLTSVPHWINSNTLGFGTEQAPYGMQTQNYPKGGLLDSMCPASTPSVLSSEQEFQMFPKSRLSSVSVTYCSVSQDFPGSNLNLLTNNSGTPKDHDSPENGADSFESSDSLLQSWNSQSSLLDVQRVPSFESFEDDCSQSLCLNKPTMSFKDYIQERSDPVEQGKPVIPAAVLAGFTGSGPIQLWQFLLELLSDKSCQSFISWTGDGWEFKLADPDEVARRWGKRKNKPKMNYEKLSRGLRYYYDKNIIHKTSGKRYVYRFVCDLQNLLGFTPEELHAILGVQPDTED
As to conditions: protein: recombinant; tags: N-terminal GST; dsDNA, one strand shown. The essentials: as §1

For test [14], the target named is T9, SPDEF (Homo sapiens, UniProt O95238 1-335).
T9 sequence: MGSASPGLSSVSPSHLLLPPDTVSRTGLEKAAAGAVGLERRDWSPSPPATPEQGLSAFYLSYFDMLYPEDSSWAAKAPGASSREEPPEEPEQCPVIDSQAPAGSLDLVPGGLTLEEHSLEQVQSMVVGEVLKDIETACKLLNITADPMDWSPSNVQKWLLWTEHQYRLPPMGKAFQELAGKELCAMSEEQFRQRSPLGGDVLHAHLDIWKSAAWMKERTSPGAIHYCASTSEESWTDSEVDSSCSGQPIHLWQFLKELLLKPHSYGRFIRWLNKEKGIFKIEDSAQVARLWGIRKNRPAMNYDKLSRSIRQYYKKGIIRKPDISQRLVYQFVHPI
Conditions: protein: recombinant; tags: N-terminal GST; dsDNA, one strand shown. The essentials: as §1

Test [15] deals with T10, ETV7 (Homo sapiens, UniProt Q9Y603 1-341).
T10 sequence: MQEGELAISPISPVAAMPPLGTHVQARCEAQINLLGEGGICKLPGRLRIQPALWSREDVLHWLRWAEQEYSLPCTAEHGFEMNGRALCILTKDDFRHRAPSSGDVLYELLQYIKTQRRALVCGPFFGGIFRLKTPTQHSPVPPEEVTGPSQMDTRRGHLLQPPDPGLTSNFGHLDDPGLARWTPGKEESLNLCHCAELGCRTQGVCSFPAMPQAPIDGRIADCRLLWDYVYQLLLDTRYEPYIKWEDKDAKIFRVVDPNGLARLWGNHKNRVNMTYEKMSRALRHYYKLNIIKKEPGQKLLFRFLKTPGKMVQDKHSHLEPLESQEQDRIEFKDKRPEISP
As to conditions: protein: recombinant; tags: N-terminal GST; dsDNA, one strand shown. In short, it runs like this: as §1

Test [16] concerns the target T11, ELF5 (Homo sapiens, UniProt Q9UKW6-2 1-255).
T11 sequence: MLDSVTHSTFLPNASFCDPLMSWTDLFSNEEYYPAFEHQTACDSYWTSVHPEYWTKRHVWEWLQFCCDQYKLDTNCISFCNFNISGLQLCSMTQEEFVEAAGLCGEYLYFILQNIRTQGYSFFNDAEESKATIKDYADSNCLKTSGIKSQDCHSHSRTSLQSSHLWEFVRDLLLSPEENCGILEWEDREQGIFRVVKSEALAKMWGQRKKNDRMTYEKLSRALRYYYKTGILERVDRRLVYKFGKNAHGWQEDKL
Conditions: protein: recombinant; tags: N-terminal GST; dsDNA, one strand shown. The essentials: as §1

Test [17] has as its target T12, ETV3 (Homo sapiens, UniProt P41162-2 1-143).
T12 sequence: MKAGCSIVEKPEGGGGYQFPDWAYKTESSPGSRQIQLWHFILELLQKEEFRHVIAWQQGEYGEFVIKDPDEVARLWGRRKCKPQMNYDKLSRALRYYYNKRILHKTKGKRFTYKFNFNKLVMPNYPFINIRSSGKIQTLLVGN
Conditions: protein: recombinant; tags: N-terminal GST; dsDNA, one strand shown. The essentials: as §1

In test [18] the target is ETV6 (Homo sapiens, UniProt P41212 1-452). As to conditions: protein: recombinant; tags: N-terminal GST; dsDNA, one strand shown. In short, it runs like this:
as §1

Chain of CRX (O43186 whole entry): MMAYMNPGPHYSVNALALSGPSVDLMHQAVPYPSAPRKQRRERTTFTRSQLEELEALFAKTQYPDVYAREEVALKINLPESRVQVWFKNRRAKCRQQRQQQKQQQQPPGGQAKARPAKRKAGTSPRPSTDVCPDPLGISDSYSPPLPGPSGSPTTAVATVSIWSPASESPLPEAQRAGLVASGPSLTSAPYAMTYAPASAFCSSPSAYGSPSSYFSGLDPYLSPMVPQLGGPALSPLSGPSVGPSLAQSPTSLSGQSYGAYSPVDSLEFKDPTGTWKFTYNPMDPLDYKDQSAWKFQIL
Chain of ETV6 (P41212 whole entry): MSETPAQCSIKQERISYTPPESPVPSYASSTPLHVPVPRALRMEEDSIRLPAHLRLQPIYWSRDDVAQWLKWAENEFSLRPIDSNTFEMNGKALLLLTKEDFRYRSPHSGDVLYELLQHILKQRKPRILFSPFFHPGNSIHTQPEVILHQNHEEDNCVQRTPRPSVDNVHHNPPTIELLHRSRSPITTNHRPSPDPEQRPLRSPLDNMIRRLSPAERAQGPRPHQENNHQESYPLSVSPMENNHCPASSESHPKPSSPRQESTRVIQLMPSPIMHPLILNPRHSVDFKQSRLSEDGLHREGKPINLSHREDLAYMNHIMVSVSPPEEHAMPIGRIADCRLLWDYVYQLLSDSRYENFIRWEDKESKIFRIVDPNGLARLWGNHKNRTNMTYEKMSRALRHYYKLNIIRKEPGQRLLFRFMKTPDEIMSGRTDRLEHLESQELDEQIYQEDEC
Chain of ETV1 (P50549 whole entry): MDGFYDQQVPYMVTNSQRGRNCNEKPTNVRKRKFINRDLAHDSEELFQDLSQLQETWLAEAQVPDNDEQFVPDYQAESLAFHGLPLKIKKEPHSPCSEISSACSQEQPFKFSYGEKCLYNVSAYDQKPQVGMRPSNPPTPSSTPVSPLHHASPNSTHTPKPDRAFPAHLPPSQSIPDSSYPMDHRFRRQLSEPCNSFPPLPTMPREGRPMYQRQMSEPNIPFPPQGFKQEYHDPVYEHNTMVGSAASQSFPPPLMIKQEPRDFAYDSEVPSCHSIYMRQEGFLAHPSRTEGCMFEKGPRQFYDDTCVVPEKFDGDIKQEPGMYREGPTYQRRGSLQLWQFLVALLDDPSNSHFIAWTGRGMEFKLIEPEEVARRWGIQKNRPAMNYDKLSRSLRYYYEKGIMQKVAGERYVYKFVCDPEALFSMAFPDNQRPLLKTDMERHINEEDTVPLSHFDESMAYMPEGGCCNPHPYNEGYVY
Chain of HSF1 (Q00613 whole entry): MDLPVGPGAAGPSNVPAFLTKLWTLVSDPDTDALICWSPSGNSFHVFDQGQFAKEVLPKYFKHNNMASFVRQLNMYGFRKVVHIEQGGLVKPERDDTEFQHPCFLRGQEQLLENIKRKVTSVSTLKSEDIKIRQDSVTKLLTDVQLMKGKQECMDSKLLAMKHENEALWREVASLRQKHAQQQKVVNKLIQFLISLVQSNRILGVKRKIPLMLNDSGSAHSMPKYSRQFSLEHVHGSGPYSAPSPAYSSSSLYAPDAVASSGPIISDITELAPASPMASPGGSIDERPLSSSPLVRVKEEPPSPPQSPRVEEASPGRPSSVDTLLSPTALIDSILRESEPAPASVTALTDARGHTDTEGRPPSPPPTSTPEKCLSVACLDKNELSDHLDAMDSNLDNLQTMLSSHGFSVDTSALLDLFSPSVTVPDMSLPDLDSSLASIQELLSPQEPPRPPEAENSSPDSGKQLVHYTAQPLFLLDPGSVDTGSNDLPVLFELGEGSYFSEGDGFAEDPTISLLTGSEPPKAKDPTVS
Chain of ELF4 (Q99607 whole entry): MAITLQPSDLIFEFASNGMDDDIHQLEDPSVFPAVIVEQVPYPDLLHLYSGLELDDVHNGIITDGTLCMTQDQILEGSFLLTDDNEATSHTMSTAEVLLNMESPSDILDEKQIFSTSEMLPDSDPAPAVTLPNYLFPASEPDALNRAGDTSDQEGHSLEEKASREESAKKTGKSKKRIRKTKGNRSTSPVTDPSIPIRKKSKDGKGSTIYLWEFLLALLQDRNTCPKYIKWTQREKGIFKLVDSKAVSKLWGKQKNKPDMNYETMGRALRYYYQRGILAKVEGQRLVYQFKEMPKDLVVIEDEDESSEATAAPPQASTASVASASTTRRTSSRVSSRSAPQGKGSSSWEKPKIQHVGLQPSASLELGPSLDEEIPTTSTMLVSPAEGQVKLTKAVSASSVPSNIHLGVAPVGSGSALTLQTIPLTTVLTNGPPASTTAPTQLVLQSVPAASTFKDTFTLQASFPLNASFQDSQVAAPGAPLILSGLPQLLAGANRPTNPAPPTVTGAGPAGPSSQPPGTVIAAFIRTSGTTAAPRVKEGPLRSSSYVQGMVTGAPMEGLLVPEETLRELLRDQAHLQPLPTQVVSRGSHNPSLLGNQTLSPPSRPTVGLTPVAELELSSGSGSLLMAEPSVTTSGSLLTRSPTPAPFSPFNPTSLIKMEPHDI
Chain of ETV5 (P41161 whole entry): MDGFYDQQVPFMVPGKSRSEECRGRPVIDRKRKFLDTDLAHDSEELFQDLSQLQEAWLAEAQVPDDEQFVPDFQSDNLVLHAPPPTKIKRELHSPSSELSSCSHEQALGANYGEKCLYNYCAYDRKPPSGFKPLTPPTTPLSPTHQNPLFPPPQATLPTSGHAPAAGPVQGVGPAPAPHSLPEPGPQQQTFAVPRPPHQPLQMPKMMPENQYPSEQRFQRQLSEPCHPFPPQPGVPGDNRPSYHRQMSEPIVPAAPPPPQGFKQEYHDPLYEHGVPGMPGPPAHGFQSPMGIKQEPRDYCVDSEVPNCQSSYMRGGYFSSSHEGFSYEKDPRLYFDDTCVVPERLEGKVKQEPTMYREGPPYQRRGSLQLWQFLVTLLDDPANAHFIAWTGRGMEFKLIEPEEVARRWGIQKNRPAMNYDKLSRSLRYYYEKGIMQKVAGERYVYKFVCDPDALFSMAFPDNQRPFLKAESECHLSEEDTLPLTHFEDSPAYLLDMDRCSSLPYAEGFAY

For the sequence CCTGAC, the binding signal in [1] was 1.5 fold enrichment (6-mer frequency, TF over GST control); in [2] it was 1.71 fold enrichment (6-mer frequency, TF over GST control); in test [3] it was 1.2 fold enrichment (6-mer frequency, TF over GST control); in test [4] it was 1.3 fold enrichment (6-mer frequency, TF over GST control); in [5], 1.42 fold enrichment (6-mer frequency, TF over GST control); in test [6], 1.5 fold enrichment (6-mer frequency, TF over GST control). In addition, the binding signal in test [7] is 1.61 fold enrichment (6-mer frequency, TF over GST control); in test [8], 1.7 fold enrichment (6-mer frequency, TF over GST control); in test [9], 1.11 fold enrichment (6-mer frequency, TF over GST control); in test [10], 1.61 fold enrichment (6-mer frequency, TF over GST control); in test [11], 1.37 fold enrichment (6-mer frequency, TF over GST control); in test [12], 1.59 fold enrichment (6-mer frequency, TF over GST control). Moreover, the binding signal is 1.56 fold enrichment (6-mer frequency, TF over GST control) in test [13]; 1.51 fold enrichment (6-mer frequency, TF over GST control) in [14]; 1.46 fold enrichment (6-mer frequency, TF over GST control) in [15]; 1.63 fold enrichment (6-mer frequency, TF over GST control) in [16]; 1.44 fold enrichment (6-mer frequency, TF over GST control) in test [17]; 1.6 fold enrichment (6-mer frequency, TF over GST control) in [18].
